According to PubChem BioAssay (NCATS):
Several values for one entry are separate records, joined by “and”; a condition that tells them apart may be missing. Identical values can stand only once. Inconclusive results are not listed. Entries that show only a call come without a potency. Activity calls are given as the source filed them. Unless noted, the call rests on the fitted dose curve; in most records, active means well fitted curve in the direction sought with a large enough effect; inconclusive means small, poorly fitted or top-dose-only effect, or another doubt; inactive means no such curve, though single readings can be large; an effect the other way counts as inactive or inconclusive.

Legend:
[1] = molecular target: DNA repair nuclease/redox regulator APEX1 (Homo sapiens) (UniProt P27695); experiment: qHTS Validation Assay for Inhibitors of the Human Apurinic/apyrimidinic Endonuclease 1 (APE1) (AID 1705;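 further: TAMRA fluorescence gain over two minutes as APE1 cuts a quenched THF abasic duplex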)
Sequence of DNA repair nuclease/redox regulator APEX1 (Homo sapiens) (P27695 whole entry, looked up): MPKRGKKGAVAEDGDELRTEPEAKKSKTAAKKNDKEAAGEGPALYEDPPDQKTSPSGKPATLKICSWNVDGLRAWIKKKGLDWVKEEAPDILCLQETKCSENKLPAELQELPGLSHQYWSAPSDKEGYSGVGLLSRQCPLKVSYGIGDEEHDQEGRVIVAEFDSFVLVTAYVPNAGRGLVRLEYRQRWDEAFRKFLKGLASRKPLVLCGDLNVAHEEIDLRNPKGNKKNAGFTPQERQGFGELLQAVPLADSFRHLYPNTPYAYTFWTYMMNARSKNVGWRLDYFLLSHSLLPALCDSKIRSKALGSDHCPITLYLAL
Summary of the method: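 Fluorogenic double-stranded THF abasic-site substrate (5'-TAMRA/3'-BHQ-2), 50 nM final. Enzyme preincubated with compound 15 min at room temperature, then substrate added. Kinetic fluorescence (ex 525/em 598 nm) read three times at 60 s intervals; activity taken as third-minus-first read difference.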

[2] = Counterscreen for APE1 Inhibitors: Fluorescent Dye Displacement Validation Assay (AID 1707)
Summary of the method: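 Counterscreen flags promiscuous DNA binders: compounds displacing ThO from duplex DNA (abasic THF site, 50 nM) reduce 540 nm emission (480 nm excitation). ThO 250 nM final; Tris-HCl pH 7.5 with NaCl, MgCl2 and Tween-20.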

[3] = qHTS for differential inhibitors of proliferation of Plasmodium falciparum line 7G8 (AID 1815);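 further: parasite growth measured after three days of incubation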; further: potency means the concentration at half of the fitted maximal effect
[4] = qHTS for differential inhibitors of proliferation of Plasmodium falciparum line GB4 (AID 1816); details: Potency: Plasmodium falciparum GB4 proliferation inhibition;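 further: parasite growth measured after 72 h incubation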; further: potency means the concentration at half of the fitted maximal effect
[5] = qHTS for differential inhibitors of proliferation of Plasmodium falciparum line 3D7 (AID 1876); further: potency means the concentration at half of the fitted maximal effect
[6] = qHTS for differential inhibitors of proliferation of Plasmodium falciparum line D10 (AID 1877);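 further: parasites grown with compound for 72 h before DNA staining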; further: potency means the concentration at half of the fitted maximal effect
[7] = qHTS for differential inhibitors of proliferation of Plasmodium falciparum line W2 (AID 1883); details: Potency: Plasmodium falciparum W2 proliferation inhibition;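 further: parasites grown with compound for 72 h before lysis and staining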; further: potency means the concentration at half of the fitted maximal effect
[8] = qHTS Assay for Lipid Storage Modulators (AID 1519; calls by dose curve); details: Drosophila S3 cells, BODIPY lipid droplet/cell ratio, laser cytometry, cells loaded with oleic acid
Summary of the method: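 Cells seeded at 5,000 per well were treated with compounds over a concentration series and loaded with oleic acid (400 uM, as added). Lipid droplet fluorescence (488 nm excitation, 500-530 nm channel) was read by laser-scanning cytometry and normalized to 20 uM Triacsin C.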

[9] = qHTS for differential inhibitors of proliferation of Plasmodium falciparum line Dd2 (AID 1882); details: Potency: Plasmodium falciparum Dd2 proliferation inhibition; further: nearly all actives have a fitted effect of over 65% in size; further: potency means the concentration at half of the fitted maximal effect;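 on activity change, negative = inhibition: compound exposure of 72 h on infected erythrocytes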
Summary of the method: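 RBC culture, 0.3% parasitemia / 2.5% Hct final; cpd added by pin tool in DMSO; 72 h, 37 C, 5% CO2; lysis buffer + SYBR Green I, o/n RT dark; FI 485/535; norm. to artemisinin 0.29 uM and DMSO.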

[10] = molecular target: Endonuclease 4 (Escherichia coli (strain K12)) (UniProt P0A6C1); experiment: Counterscreen for APE1 Inhibitors: qHTS Validation Assay for Inhibitors of Endonuclease IV (AID 1708)
Summary of the method: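 The reaction buffer contained 50 mM Tris-HCl pH 7.5, 50 mM NaCl, 2 mM MgCl2, 1 mM DTT and 0.01% Tween-20. Incision of a 50 nM fluorophore/quencher THF substrate by 2 nM enzyme was measured kinetically.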

[11] = measured here: cell count channel max response
[12] = measured here: lipid channel max response

Compound	Potency [1]	outcome [2]	Potency [3]	Potency [4]	Potency [5]	Potency [6]	Potency [7]	activity change, negative = inhibition ([8]; at 57.5 µM (top of the series))	max response [8, 11]	max response [8, 12]	Potency [9]	activity change, negative = inhibition ([8]; at 25.7 µM (top of the series))	Potency [10]
CN(C)C/C=C(/c1ccc(Br)cc1)c1cccnc1	inactive	inactive	7.08 µM (active)	12.6 µM (active)	10 µM (active)	11.2 µM (active)	7.08 µM (active)						
CC1=C(C)C(=O)C(CCCCC#CCCCC#CCO)=C(C)C1=O		inactive	2.24 µM (active)	2.51 µM (active)	8.91 µM (active)	14.1 µM (active)	3.55 µM (active)	1.13% (inactive)	-22.7%	-21.4%	10 µM (active)		
NC(Cc1ccc(Cl)cc1)C(=O)O (stereo unspecified)	inactive		inactive	inactive	inactive	inactive	inactive	7.45% (inactive)	16.7%	25.4%	inactive		
CN1CCN(CC(=O)N2c3ccccc3C(=O)Nc3cccnc32)CC1	inactive	inactive	inactive	inactive	inactive		inactive	2.91% (inactive) and 6.38% (inactive) and 1.02% (inactive)			inactive	1.33% (inactive)	
C=CCc1ccccc1OCC(O)CNC(C)C (stereo unspecified)	inactive		3.55 µM (active)	1.58 µM (active)	10 µM (active)	12.6 µM (active)	2.24 µM (active)	0.138% (inactive)	11.7%	12.4%	8.91 µM (active)		inactive
C[C@]12CCC(=O)C=C1CC[C@@H]1[C@@H]2CC[C@@]2(C)[C@H]1CC[C@]2(O)C(=O)CO	inactive	inactive						-0.711% (inactive)	15.6%	12.1%	inactive		
CNCCCN1c2ccccc2CCc2ccccc21	inactive	inactive											inactive
CCN(CC)CCOCCOC(=O)C1(c2ccccc2)CCCC1	inactive	inactive	3.16 µM (active)				0.794 µM (active)	-1.81% (inactive) and 10.4% (inactive) and -0.577% (inactive)			2.24 µM (active)	-7.98% (inactive)	
O=C(O)CN(CCOCCOCCN(CC(=O)O)CC(=O)O)CC(=O)O	inactive		inactive	inactive	inactive	inactive	inactive	0.929% (inactive)	-9.11%	-9.56%	inactive		
CSc1ccc(C(=O)c2[nH]c(=O)[nH]c2C)cc1	inactive	inactive	inactive	inactive		inactive	inactive				inactive		inactive
CC(C)[N+](C)(CCOC(=O)C1c2ccccc2Oc2ccccc21)C(C)C		inactive	12.6 µM (active)	10 µM (active)	3.98 µM (active)	11.2 µM (active)	8.91 µM (active)		-9.66%	-8.2%		0.9% (inactive)	inactive
COCC(=O)O[C@]1(CCN(C)CCCc2nc3ccccc3[nH]2)CCc2cc(F)ccc2[C@@H]1C(C)C	inactive		2.24 µM (active)	0.141 µM (active)	3.16 µM (active)	8.91 µM (active)	0.501 µM (active)	-12.5% (inactive)	-3.1%	-16.1%	1.26 µM (active)		
N[C@@H](COP(=O)(O)O)C(=O)O	inactive		inactive	inactive	inactive	inactive		3.29% (inactive) and -0.662% (inactive)	18.8% and -18.9%	26.3% and -20.3%	inactive		
CCc1c(C)[nH]c2c1C(=O)C(CN1CCOCC1)CC2 (stereo unspecified)	inactive	inactive	inactive	inactive	inactive	inactive							inactive
CCn1ccnc1CC1COc2ccccc2O1 (stereo unspecified)	inactive	inactive			inactive	inactive	10 µM (active)	1.49% (inactive)	56.5%	60.7%	inactive		
NS(=O)(=O)c1cc2c(cc1Cl)NC(C1CC3C=CC1C3)NS2(=O)=O (stereo unspecified)	inactive	inactive	inactive	inactive	inactive	inactive	inactive				inactive		
O=C(O)CCCCCCCC(=O)O	inactive	inactive	inactive	inactive	inactive	inactive	inactive				inactive		inactive
C[N+](C)(C)CCCCCCCCCC[N+](C)(C)C		inactive							-13.2%	-14.8%		-3.64% (inactive)	
C[C@]12CCC(=O)C=C1CC[C@@H]1[C@@H]2C(=O)C[C@@]2(C)[C@H]1CC[C@]2(O)C(=O)CO	inactive	inactive	inactive	inactive	inactive	inactive					inactive		inactive
Cc1ccc(=O)n(-c2ccccc2)c1	inactive		inactive	inactive	inactive	inactive	inactive	1.81% (inactive)	6.64%	9.28%	inactive		inactive
CCCN(CCC)CCc1cccc2c1CC(=O)N2		inactive	inactive	inactive	inactive	inactive		5.49% (inactive)	9.72%	11.6%	inactive		inactive
